Experiment [1] in a line: qHTS assay to identify small molecule agonists of the vitamin D receptor (VDR) signaling pathway - cell viability counter screen (AID 743224). Note: series mostly up to about 63 µM; nearly all actives have a fitted effect of over 50% in size. In outline: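 VDR-bla cells, 4 h after plating, exposed to compounds for 16 h at 37C; viability then read in the same wells as CellTiter-Glo luminescence after 30 min at room temperature, following the bla FRET read.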
On the technique in general: qHTS replaces the single test concentration by a dilution series.

The nature of experiment [2]: qHTS assay to identify small molecule antagonists of the vitamin D receptor (VDR) signaling pathway - cell viability counter screen (AID 743225). Note: nearly all actives have a fitted effect of over 50% in size. In outline:
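Same-well multiplex: following 16 h treatment of HEK 293T cells carrying a UAS-driven beta-lactamase reporter with compound and agonist (3 nM final), and a 2 h FRET substrate step, CellTiter-Glo was added and luminescence read after 30 min.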

A short description of experiment [3]: qHTS assay to identify small molecule agonists of the NFkB signaling pathway (AID 1159509; active = well fitted curve in the direction sought with a large enough effect in the signal ratio in the repeat runs, not every such curve was filed as active; the % refers to the signal ratio; note: series mostly up to about 61 µM). In outline: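 ME-180 NFkB-bla, 2,000 cells/well, overnight plating; cpd pinned in DMSO, 5 h 37 C; B/G FRET substrate 1.5 h RT; ex 405, em 460/530 nm.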
The nature of experiment [4]: qHTS assay to identify small molecule agonists of the NFkB signaling pathway - cell viability counter screen (AID 1159515; calls by dose curve; note: series mostly up to about 61 µM; nearly all actives have a fitted effect of over 55% in size). In outline:
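NFkB-bla ME-180 cells, 2,000/well, plated overnight at 37 C; compound added for 5 hr at 37 C. Viability read in the same wells as the bla reporter, by CellTiter-Glo luminescence after 30 min at room temperature.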

The nature of experiment [5]: qHTS assay to identify small molecule agonists of the endoplasmic reticulum stress response signaling pathway (AID 1159516; active = well fitted activation curve with a large enough effect in the signal ratio in the repeat runs, not every such curve was filed as active; the % refers to the signal ratio). In outline:
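CellSensor ESRE-bla HeLa cells, 1,500 per well, plated overnight, then exposed to compounds for 5 hr at 37 C. Beta-lactamase reporter read with LiveBLAzer B/G FRET substrate after 2 hr at room temperature, 405 nm excitation, 460 and 530 nm emission.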

Experiment [6] can be described thus: qHTS assay to identify small molecule agonists of the endoplasmic reticulum stress response signaling pathway - cell viability counter screen (AID 1159517; calls by dose curve;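 note: HeLa cells carrying an ER stress response element beta-lactamase reporter; series mostly up to about 61 µM; nearly all actives have a fitted effect of over 50% in size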). In outline:
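ESRE-bla HeLa cells, 1,500 per well, seeded overnight then treated with compounds for 5 hr at 37 C. After the beta-lactamase read, viability in the same wells is measured by CellTiter-Glo luminescence after 30 min at room temperature.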

Experiment [7] can be described thus: qHTS assay to identify small molecule antagonists of the retinoid-related orphan receptor gamma (ROR-gamma) signaling pathway - cell viability counter screen (AID 1159520). Note: nearly all actives have a fitted effect of over 50% in size. In outline: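 Tet-on ROR gamma CHO cells were given compounds for 2 hr, then doxycycline hyclate at 1 uM final, and incubated 16 hr at 37 C. Viability was measured as ATP content by CellTiter-Glo luminescence.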

The target in experiment [8] is Nuclear receptor ROR-gamma (Homo sapiens) (UniProt P51449). Put plainly: qHTS assay to identify small molecule antagonists of the retinoid-related orphan receptor gamma (ROR-gamma) signaling pathway (AID 1159521). In outline:
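Inducible-expression reporter assay: doxycycline (1 uM final) switched on RORγ in CHO cells bearing a ROR response element-luciferase construct, with test compounds present from 2 h beforehand. Decreased luminescence after 16 h defined antagonist activity.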

The nature of experiment [9]: qHTS assay to identify small molecule agonists of the AP-1 signaling pathway - cell viability counter screen (AID 1159525; calls by dose curve; note: nearly all actives have a fitted effect of over 55% in size). In outline:
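AP-1-bla ME-180 cells in Opti-MEM with 0.5% dialyzed FBS, compound exposure 5 h at 37 C in 15-point titration. Viability read in the same wells as ATP content by CellTiter-Glo luminescence, normalised to tetra-n-octylammonium bromide and DMSO controls.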

Experiment [10] can be described thus: qHTS assay to identify small molecule agonists of the AP-1 signaling pathway (AID 1159526; calls by dose curve).
In experiment [11] the target is Retinoic acid receptor RXR-alpha (Homo sapiens) (UniProt P19793). Put plainly: qHTS assay to identify small molecule agonists of the RXR signaling pathway (AID 1159527; calls by dose curve; note: nearly all actives have a fitted effect of over 35% in size; note: potency is the fitted concentration of half-maximal effect). In outline:
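Compounds in DMSO were added to RXR-alpha-UAS-bla HEK 293T cells kept in 2% charcoal-stripped serum, and incubated 16 hr at 37 C with 5% CO2. Reporter signal came from a 2 hr B/G FRET substrate step.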

Experiment [12] can be described thus: qHTS assay to identify small molecule agonists of the RXR signaling pathway - cell viability counter screen (AID 1159529). In outline: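 Counter screen: CellTiter-Glo luminescence. Cells: RXR-alpha-UAS-bla HEK 293T. Medium: 2% charcoal-stripped FBS. Treatment: 16 h, 37 C. Reagent incubation: 30 min, RT.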
Experiment [13] can be described thus: qHTS assay to identify small molecule antagonists of the retinoid acid receptor (RAR) signaling pathway - cell viability counter screen (AID 1159551). Note: nearly all actives have a fitted effect of over 35% in size. In outline:
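C3RL4 RARE-luciferase cells, 1,000/well, incubated overnight, then dosed with compound plus 1 uM retinol (final). After 6 hr at 37 C, viability read by CellTiter-Glo ATP luminescence following 30 min at room temperature.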

The nature of experiment [14]: qHTS assay to identify small molecule agonists of the retinoic acid receptor (RAR) signaling pathway (AID 1159553). Note: potency is the fitted concentration of half-maximal effect. In outline:
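C3RL4 RARE-luciferase cells were seeded at 1,000/well and grown overnight at 37 C, then exposed to compounds for 6 hr at 37 C, 5% CO2. Luciferase reagent was added and luminescence was read after 30 min at room temperature.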

A short description of experiment [15]: qHTS assay to identify small molecule antagonists of the retinoic acid receptor (RAR) signaling pathway (AID 1159552; note: nearly all actives have a fitted effect of over 50% in size). In outline: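 Antagonism of retinol-induced RARE reporter activity was measured in C3RL4 cells. Exposure to compounds and 1 uM final retinol lasted 6 hr at 37 C, with luminescence as endpoint.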

“And” between values parts separate entries of the source, which are not always exact repeats. Identical values can stand only once. Results filed as inconclusive are left out. Where a structure was tested more than once in an assay, its records may differ in their call. The source made the active and inactive calls. Unless noted, calls come from the whole dose curve; as a rule, active = well fitted curve in the direction sought with a large enough effect in the repeat runs; inconclusive = weak or mixed curves; inactive = no such curve, though single readings can be large; an effect the other way counts as inactive or inconclusive.

Sequence of Retinoic acid receptor RXR-alpha (Homo sapiens) (P19793 whole entry, looked up): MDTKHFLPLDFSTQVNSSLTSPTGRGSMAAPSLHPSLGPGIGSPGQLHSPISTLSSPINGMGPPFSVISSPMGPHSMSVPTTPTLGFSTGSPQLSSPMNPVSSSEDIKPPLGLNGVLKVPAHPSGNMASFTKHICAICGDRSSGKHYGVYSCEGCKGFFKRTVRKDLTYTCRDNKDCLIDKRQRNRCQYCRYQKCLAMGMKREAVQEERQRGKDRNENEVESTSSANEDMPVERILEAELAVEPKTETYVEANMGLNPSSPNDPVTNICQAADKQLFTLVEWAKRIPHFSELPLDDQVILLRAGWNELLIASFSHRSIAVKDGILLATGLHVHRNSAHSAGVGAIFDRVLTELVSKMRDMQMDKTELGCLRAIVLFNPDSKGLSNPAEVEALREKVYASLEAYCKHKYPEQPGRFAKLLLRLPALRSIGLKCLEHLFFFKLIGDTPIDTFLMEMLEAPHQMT

As to `ClC(Cl)c1ccccc1`, the Potency entry in experiment [1], in [8], in experiment [10], in [11] and in experiment [14] was “inactive” throughout. Besides, the molecule was classed as inactive in experiment [2], in [3], in experiment [4], in experiment [5], in experiment [6] and in experiment [7]. Besides, the outcome in [9], in experiment [12] and in [13] was inactive.

Take `C[C@H]1C(=O)O[C@@H]2CCN3CC=C(COC(=O)[C@](C)(O)[C@]1(C)O)[C@H]23`: the Potency entry in [1], in experiment [8], in experiment [10], in experiment [11], in experiment [15] and in experiment [14] was “inactive” in each case. For the same molecule, the result in experiment [2], in [3], in [4], in [5], in experiment [6] and in experiment [7] was inactive. For the same molecule, the call in experiment [9], in [12] and in experiment [13] was inactive.

On to `CNC(=O)Oc1cccc2ccccc12`, for which the Potency entry in experiment [1], in experiment [8], in experiment [10], in experiment [11], in [15] and in experiment [14] was “inactive” in each case. The molecule was classed as inactive in [2], in experiment [3], in experiment [4], in experiment [5], in experiment [6] and in experiment [7]. Moreover, the result in [9] and in experiment [13] was inactive.

Take `Cc1ccc(N)cc1`: the Potency entry in experiment [1], in [8], in [10] and in [15] was “inactive” each time. Moreover, the molecule was classed as inactive in [2], in experiment [3], in experiment [4], in [5], in [6] and in [7]. The molecule was classed as inactive in [9], in [12] and in experiment [13]. In addition, the Potency entry in experiment [11] was “inactive and 19.5 µM (active)”; in experiment [14], 61.5 µM (active) and inactive.

As for `O=P1(NCCCl)OCCCN1CCCl` (stereo unspecified), the Potency entry in [1], in [8], in experiment [10], in experiment [11], in [15] and in [14] was “inactive” in each case. Besides, the molecule was classed as inactive in [2], in experiment [3], in experiment [4], in [5], in [6] and in experiment [7]. Further, the molecule was classed as inactive in [9] and in experiment [13].

As for `CNC(=O)O/N=C/C(C)(C)S(C)(=O)=O`, the Potency result in experiment [1], in experiment [8], in [10], in experiment [11] and in [14] was “inactive” throughout. Besides, the result in [2], in experiment [3], in experiment [4], in experiment [5], in [6] and in experiment [7] was inactive. Besides, the outcome in [9], in experiment [12] and in [13] was inactive.

Take `O=S(=O)(O)OOS(=O)(=O)O`: the Potency entry in experiment [1], in [8], in [10] and in experiment [11] was “inactive” throughout. Moreover, the result in experiment [2], in experiment [3], in experiment [4], in experiment [5], in experiment [6] and in experiment [7] was inactive. Moreover, the outcome in experiment [9], in experiment [12] and in [13] was inactive.

Regarding `ClCCOCCCl`, the Potency result in experiment [1], in [8], in [10], in experiment [11], in experiment [15] and in experiment [14] was “inactive” each time. In addition, the outcome in experiment [2], in [3], in experiment [4], in experiment [5], in experiment [6] and in experiment [7] was inactive. The molecule was called inactive in experiment [9] and in experiment [13].

As to `CN(C)CCC#N`, the Potency result in experiment [1], in experiment [8], in experiment [10], in experiment [11], in [15] and in experiment [14] was “inactive” throughout. Besides, the call in [2], in [3], in experiment [4], in experiment [5], in experiment [6] and in [7] was inactive. Further, the molecule was called inactive in [9] and in [13].

With `OCCCCO`, the Potency result in [1], in [8], in [10], in experiment [11] and in [14] was “inactive” in each case. The call in experiment [2], in [3], in experiment [4], in experiment [5], in experiment [6] and in experiment [7] was inactive. Besides, the result in experiment [9], in experiment [12] and in experiment [13] was inactive.

For the origin of these results see PubChem BioAssay (Tox21).
